# Compound activity as filed in PubChem BioAssay.
# M1 PAM: human CHRM1 positive allosteric modulation; P11229; CHO-K1 hM1, Fluo-8 calcium fluorescence, ACh EC20; 0% = ACh EC20, 100% = maximal ACh; activation, % at 3 µM; 0.088% of 360,000 active; AID 588819; in the data active means activation above about 19%, passing the limit was not always enough
# Target sequence (P11229 whole entry, looked up): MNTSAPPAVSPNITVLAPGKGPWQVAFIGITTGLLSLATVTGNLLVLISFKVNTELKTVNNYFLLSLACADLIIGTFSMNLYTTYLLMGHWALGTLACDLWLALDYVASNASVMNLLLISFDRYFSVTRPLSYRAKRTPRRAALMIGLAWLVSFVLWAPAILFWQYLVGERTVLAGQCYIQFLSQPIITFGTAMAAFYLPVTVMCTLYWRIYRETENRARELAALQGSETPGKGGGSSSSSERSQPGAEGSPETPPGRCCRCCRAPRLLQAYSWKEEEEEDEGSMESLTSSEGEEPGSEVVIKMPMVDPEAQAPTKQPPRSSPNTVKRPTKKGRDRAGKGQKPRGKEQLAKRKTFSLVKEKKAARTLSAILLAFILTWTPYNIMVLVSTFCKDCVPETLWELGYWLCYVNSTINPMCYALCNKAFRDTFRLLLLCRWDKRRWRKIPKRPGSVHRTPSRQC
# M1 PAM parental: nonselective activator or artifact in parental CHO-K1 calcium assay | ATP EC20, Fluo-8 calcium fluorescence; 0% at ATP EC20, 100% at ATP max | activation, % at 3 µM | 0.02% of 360,000 active | AID 602247;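 active means activation above the run cutoff, the mean activation of all test compounds plus 3 SD, cut at about 40% in these data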;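 further: peak over basal fluorescence ratio in a 140 s read after ATP addition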
# CHRM1 antagonist: blocks human M1 muscarinic receptor | P11229 | CHO-K1 hM1, Fluo-8 calcium fluorescence, ACh EC80 antagonist | inhibition, % at 3 µM | 1.3% of 360,000 active | AID 588852;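 active means percent inhibition above its own plate's cutoff, namely the mean of that plate's compound wells plus 3 SD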;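 further: peak over basal fluorescence ratio during 140 s after agonist addition; 0% = ACh EC80 plus DMSO and 100% = DMSO alone without agonist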
# CHO-K1 Ca antag: nonselective inhibitor or artifact in parental CHO-K1 cells; 0.6% of 360,000 active; AID 602250; inhibition, % at 3 µM; ATP-induced calcium, Fluo-8 fluorescence;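 active means inhibition above a per-plate cutoff, the plate's mean sample inhibition plus 3 SD, cut at about 24% in these data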;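 further: 0% = DMSO plus EC80 ATP and 100% = DMSO alone without ATP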
# M1 ag parental: M1 agonist counterscreen hit in parental CHO-K1 cells | 0.48% of 360,000 active | activation, % at 3 µM | Fluo-8 calcium fluorescence; scaled to maximal ATP response, vehicle zero; in the data active means activation above about 15%;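 further: untransfected CHO-K1 host cells lacking M1 receptor as counterscreen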
# M1 ag: activates human CHRM1 receptor. CHO-K1 hM1, Fluo-8 calcium fluorescence, agonist mode; 0% DMSO, 100% acetylcholine EC100. activation, % at 3 µM. 0.33% of 360,000 active. AID 588814;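 active means activation above the run's mean compound activation plus 3 SD, cut at about 16% in these data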;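 further: peak over basal fluorescence ratio within a 140 s kinetic read after compound addition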
# * hit, by the source's call; . = not tested or not shown. Only some compounds are listed: those with a hit (about 2.3% of all), similar ones and a draw of the others.
SMILES,M1 PAM,M1 PAM parental,CHRM1 antagonist,CHO-K1 Ca antag,M1 ag parental,M1 ag
CC(C)c1ccc(C2NC(=O)CCC2[N+](=O)[O-])cc1 (centres undefined),13,-8,-5,9,0,-9
CCOc1ccc(OCC(=O)NCCS(=O)(=O)N2CCN(c3ccccc3)CC2)cc1,-2,12,1,-8,1,-1
CCOC(=O)C1CCCN(C(=O)CCCn2nc(C)n3c(cc4sccc43)c2=O)C1 (centres undefined),-16,0,10,7,0,34*
O=C(O)CCCC(=O)Nc1ccn(-c2ccccc2)n1,5,13,-23,-1,0,-2
CC1CN(C)C(C)CC1OC(=O)C(c1ccccc1)c1ccccc1 (centres undefined),-27,18,97*,-12,1,-8
CC1CC(C)CN(CCCCOc2ccc([N+](=O)[O-])cc2)C1 (centres undefined),-24,21,24*,-10,1,-8
CCN(CC)S(=O)(=O)c1ccc(NC(=O)c2cc(-c3cccs3)nc3ccccc23)cc1,-7,15,16,1,2,-3
CCC(C)N(CCNC(=O)CC1Oc2ccc(C)cc2NC1=O)C1CCCCC1 (centres undefined),-35,-3,101*,-2,0,-14
CC(=O)Nc1ccc(NC(=O)CSc2nnc3ccc(-c4cccnc4)nn23)cc1,-8,-14,20*,4,0,-1
COC(=O)[C@]12CCCCC=C1N(Cc1cccc3ccccc13)C(=O)[C@H](CC(=O)NCCCN1CCCC1=O)C2,.,-8,.,-9,5,.
Nc1c(C(=O)NCc2ccc3c(c2)OCO3)nnn1Cc1ccc(Br)cc1,7,19,0,-3,18*,16*
Cc1ccccc1-n1c(SCC(=O)N2CCCC2)nnc1-c1ccccn1,22*,18,-37,-12,0,1
Cc1nn(-c2ccc(F)cc2)c(C)c1/C=C/C(=O)N1CCNC(=O)C1,0,8,1,-11,-1,-10
Cc1ccccc1NC(=O)COC(=O)c1ccc(S(C)(=O)=O)c([N+](=O)[O-])c1,4,-9,4,4,0,-4
CSc1nc(Oc2cccc(C(F)(F)F)c2)cc(C(F)(F)F)n1,9,12,-11,-2,0,-1
CS(=O)(=O)N1CCC(C(=O)NCc2ccc3c(c2)OCO3)CC1,10,-2,-8,11,0,-2
CC(C)(C)OC(=O)CNC(=O)c1[nH]cnc1C(=O)Nc1ccc(CNC(=O)OC(C)(C)C)cc1,-28,-19,52*,13,6,0
O=C(Nc1cc(Cl)cc(Cl)c1)c1cccc(OC(F)F)c1,-15,-10,23,27*,1,-4
O=C(Cc1ccccc1)NC1CCN(C(=O)NCc2ccccc2)CC1,0,22,-3,-13,1,-3
CC(C)(C)c1ccc(C(=O)Nc2cccc([N+](=O)[O-])c2)cc1,-14,10,13,-2,7,-6
CNC(=O)COc1ccc(Nc2nnc(-c3ccc(C)c(S(N)(=O)=O)c3)c3ccccc23)cc1,-20,-2,14,-4,0,45*
COC(=O)c1cc(NS(=O)(=O)c2ccc(NC(C)=O)cc2)cc(C(=O)OC)c1,5,3,-6,6,0,-2
C#CCn1cc(CNC[C@H]2O[C@@H](n3cnc4c(=O)[nH]c(N)nc43)[C@H](O)[C@@H]2O)c2ccccc21,-8,-9,-7,8,0,-3
CCOc1ccc(S(=O)(=O)N2CCN(C(=O)c3cc(C4CC4)nn3-c3ccccc3)CC2)cc1,-26,9,69*,66*,0,-7
CCN(c1ccccc1)S(=O)(=O)c1cccc(C(=O)OCC(=O)c2c(N)n(C)c(=O)n(C)c2=O)c1,-17,5,30,-20,7,-4
SMILES,M1 PAM,M1 PAM parental,CHRM1 antagonist,CHO-K1 Ca antag,M1 ag parental,M1 ag
COc1cccc(-c2ccc(NC(=O)C3CCCN(CCCn4nc(C)cc4C)C3)cc2)c1 (centres undefined),-24,8,49*,-3,5,-2
CC[C@H](C)[C@H]1CNC(=S)N1CC1CCN(CCCC2CCCC2)CC1,-26,6,38*,-11,0,-12
Cc1cccc(C)c1OCC(=O)Nc1nnc(C2CCCO2)s1 (centres undefined),9,-10,-10,12,0,-6
Cc1noc(-c2ccccc2)c1NC(=O)Nc1ccc(Cl)cc1,-24,6,41*,2,15*,0
CC(=O)OCc1ccc(C2=CC(=O)CC(C)(C)C2=O)cc1,18,-13,-9,24*,0,3
COc1ccc(CCC(C)N2CCC(Oc3ccc(C(=O)N4CCCC4)cc3)CC2)cc1 (centres undefined),-21,-4,67*,-8,2,-6
CC1(C)Oc2ccc(C(=O)NNC(=O)Nc3ccccc3)cc2NC1=O,16,2,-1,-4,0,4
CC(C)N(CCn1c(SCC(=O)N2CC(=O)Nc3ccccc32)nc2ccccc2c1=O)C(C)C,-23,3,61*,-20,0,-6
O=C(Nc1nnc([C@@H]2C[C@H](O)[C@@H](CO)O2)s1)c1cccc(Oc2ccccc2)c1,8,-3,-11,-3,0,-1
CC(C)(C)c1ccc(-n2nc(C#N)c(Cl)cc2=O)cc1,-17,-11,45*,30*,1,-11
CN(C(=O)CSc1nc2ccccc2n1C)C1CCS(=O)(=O)C1 (centres undefined),-3,16,29*,8,0,-4
CC(C)(C)OC(=O)N1CCC(C(=O)Nc2ccc(C(=O)N3CCCCC3)cc2)CC1,12,0,-6,-14,1,4
CC(=O)c1ccc(N2CCN(C(=O)c3nn(C)c4c3CS(=O)(=O)c3ccccc3-4)CC2)cc1,-4,-11,4,-2,16*,2
CCOC(=O)N1CCC(NCCNC(=O)c2ccccc2)CC1,-14,9,48*,0,1,53*
Cc1ccc(C2C(C#N)=C(N)SC(N)=C2C#N)cc1,-1,2,10,4,8,8
CCC(=O)NC(=S)Nc1ccc(S(=O)(=O)NC(C)=O)cc1,-7,-12,13,29*,0,-1
O=C1c2cccc3c(N4CCCCC4)ccc(c23)C(=O)N1c1ccc(O)cc1,-9,8,18,8,15,9
